Results from PubChem BioAssay AID1259421 (Broad Institute, 2018).
“And” between values parts separate entries of the source, which are not always exact repeats. Equal values may be shown once. In all, about 6,400 compounds went through this assay and about 610 (9.5%) were called active. Rule as the data show it: active = activity change below about -70%; inconclusive = no clear call, values can overlap the other calls; inactive = above that. The full list was thinned out, with actives kept by preference.

test: Toxoplasma gondii ME49Luc growth in HeLa cells, luciferase, no IFN-y, primary screen (AID 1259421); settings: T. gondii ME49Luc in HeLa, 72 h, hits give low values, concentration not given here

| SMILES | activity change, negative = inhibition |
| --- | --- |
| CCCS(=O)c1ccc2nc(NC(=O)OC)[nH]c2c1 (centres undefined) | 18.9% (inactive) |
| CCCCCCCCN=c1ccn(CCCCCCCCCCn2ccc(=NCCCCCCCC)cc2)cc1 | -74.7% (active) |
| C=C[C@@](C)(/C=C/c1ccc(O)cc1)CCC=C(C)C | 11.8% (inactive) |
| CN(Cc1ccccc1)Cc1ccccc1 | 16.3% (inactive) |
| O=C(NC1CCN(CCc2c[nH]c3ccccc23)CC1)c1ccccc1 | 10.9% (inactive) |
| C[C@H]1[C@H](C)CC[C@]2(C(=O)O)CC[C@]3(C)C(=CC[C@@H]4[C@@]5(C)C[C@@H](O)[C@H](O)[C@@](C)(CO)[C@@H]5CC[C@]43C)[C@H]12 | -67.1% (inactive) and -6.04% (inactive) |
| c1cc(-c2cnn3cc(-c4ccc(OCCN5CCCCC5)cc4)cnc23)ccn1 | -69.4% (inactive) |
| CCC1=C[C@@H]2CN(C1)Cc1c([nH]c3ccccc13)[C@@](C(=O)OC)(c1cc3c(cc1OC)N(C)[C@H]1[C@@](O)(C(=O)OC)[C@H](OC(C)=O)[C@]4(CC)C=CCN5CC[C@]31[C@@H]54)C2 | -61.1% (inactive) |
| O=C(O)/C=C/c1ccc(Cn2ccnc2)cc1 | -0.196% (inactive) and 8.1% (inactive) |
| Cc1ccc(NC2=CC(=O)c3sc(C)nc3C2=O)cc1 | -74.1% (active) |
| N[C@@H](CSCCCO)C(=O)O | 9.56% (inactive) and 5.2% (inactive) |
| C=CC1=C(C(=O)O)N2C(=O)[C@@H](NC(=O)/C(=N/O)c3csc(N)n3)[C@H]2SC1 | 5.5% (inactive) |
| Nc1nnnn1-c1ccccc1 | 6.66% (inactive) |
| Clc1ccc(COC(Cn2ccnc2)c2ccc(Cl)cc2Cl)cc1 (centres undefined) | -77.4% (active) and -87.9% (active) |
| CC1CNc2c(cccc2S(=O)(=O)N[C@@H](CCCN=C(N)N)C(=O)N2CC[C@@H](C)C[C@@H]2C(=O)O)C1 (some centres undefined) | 9.02% (inactive) |
| CC(O)CN(CCN(CC(C)O)CC(C)O)CC(C)O (centres undefined) | 15.4% (inactive) |
| CC(=O)O[C@]1(C(C)=O)CC[C@H]2[C@@H]3C=C(C)C4=CC(=O)CC[C@@H]4[C@H]3CC[C@@]21C | 8.45% (inactive) |
| O=c1cc(N2CCNCC2)oc2c(-c3ccccc3)cccc12 | -75.1% (active) and -94.2% (active) |
| COc1cccc2c1C(=O)c1c(O)c3c(c(O)c1C2=O)CC(O)(C(=O)CO)CC3OC1CC(N)C(O)C(C)O1 (centres undefined) | -89.5% (active) |
| CC(=O)NCCc1c(Cc2ccccc2)[nH]c2ccccc12 | -2.39% (inactive) |
| CC(C)c1ccc2c(c1)CCC1C(C)(C(N)=O)CCCC21C (centres undefined) | 39.8% (inactive) |
| O=C(Nc1cc2cc[nH]c2cn1)c1ccccc1 | -32.1% (inactive) |
| Cc1c(N(C)C)c(=O)n(-c2ccccc2)n1C | 13% (inactive) |
| O=c1n(CC2CO2)c(=O)n(CC2CO2)c(=O)n1CC1CO1 (centres undefined) | 36.1% (inactive) |
